# In ChEMBL document CHEMBL3988442, “University of Dundee, Small-Polar-MMV Screening Library” (2021):
# Among all 69,000 compounds or so, about 950 (1.4%) showed an effect of 50% or more. Only a selection was taken, and strong results are over-represented in it overall.
# Test system: Mycobacterium tuberculosis
# Assay: Cornell M. t heat shock assay; also: in the data most compounds retested in dose-response had high values
# Assay type: functional, organism-based
# Parameters: dose or concentration left out as unconfirmed
row,SMILES,Percent Effect [%]
1,Cc1cc(=O)[nH]c(-n2nc(-c3cccs3)cc2N)n1,94.15
2,CSCC(C)C(=O)NCc1c(C)nc2cc(=O)[nH]n2c1C (stereo not drawn),9.376
3,FC1(F)CCN(Cc2cccnc2)CC12CCN(c1ccccc1)C2.O=C(O)C(F)(F)F.O=C(O)C(F)(F)F.O=C(O)C(F)(F)F (stereo not drawn),107.1
4,CCN1Cc2cc(F)ccc2N(C(=O)C2CCC2)CCC1=O,57.03
5,CCOc1ccc(C2C3=C(O)OCC3=Nc3nc(SC)nc(N)c32)cc1 (stereo not drawn),5.942
6,Cc1nc(Nc2nnc(C)s2)cc(C2CCCN2C2CCCC2)n1 (stereo not drawn),-11.05
7,Cc1nccc(NCc2cncc3c2CCN(CCN(C)C)C3)n1,3.393
8,Cc1noc(CS(=O)(=O)CC(=O)NC(C)c2ccccc2)n1 (stereo not drawn),70.08
9,Cl.O=S(=O)(c1ccc(Cl)cc1)N1CCc2nc(C3CCNCC3)ncc2C1,15.18
10,O=C(O)C(F)(F)F.c1cc(CN2C[C@H](OCC3CCOCC3)[C@H]3COC[C@H]32)cs1,11.94
11,O=C(O)C(F)(F)F.c1cc(CN2CCc3c(nnn3CC3CC3)C2COCC2CC2)co1 (stereo not drawn),-36.71
12,O=C(O)C(F)(F)F.c1ccc(N2CCCC3(CCN(Cc4ccsc4)C3)C2)nc1 (stereo not drawn),-1.694
13,OC1CCN(CCNc2ncc3c(n2)CCN3c2ccccc2)CC1,-5.755
14,Cc1cnn(CC2CCCCN2Cc2nc(N)c3ccccc3n2)c1 (stereo not drawn),92.62
15,CN1CC(C)(C)CN(C(=O)CCc2ccccc2)CC1=O,21.51
16,Cc1cnn(CCNCc2csc(-c3ccccc3)n2)c1,104.4
17,Cc1cc(C2CCCN(CC(=O)N3CCCc4ccccc43)C2)n[nH]1 (stereo not drawn),-30.42
18,CCCN(CC)c1cc(C2CCNCC2)nc(C)n1,-15.84
19,CC(C)=CCN1C(=O)[C@H]2CC[C@@H]1CN(Cc1cccnc1N)C2,105.7
20,COc1cc(C(=O)Nc2nc(C)no2)ccc1OC(F)F,79.09
21,Cn1ccc(-c2cc(C(=O)N3CCC(C(N)=O)CC3)c3ccccn23)n1,6.568
22,CS(=O)(=O)N1CCN(c2cc(N3CCCC3CO)ncn2)CC1 (stereo not drawn),-0.07305
23,Cn1cc(CN2CCC[C@]3(C[C@@H](Oc4ccccn4)CO3)C2)cn1.O=C(O)C(F)(F)F.O=C(O)C(F)(F)F,27.52
24,COCCN(C/C=C/c1ccccc1)Cc1nccs1,1.581

row,SMILES,Percent Effect [%]
1,O=C(O)C(F)(F)F.O=C(O)C(F)(F)F.c1cnc(N2CCC3(COCCN(CC4CCOCC4)C3)C2)nc1 (stereo not drawn),-23.85
2,Cc1cnc(C(=O)N2CCC3(CCN3Cc3ccc(F)cc3)C2)cn1.O=C(O)C(F)(F)F (stereo not drawn),-3.427
3,Cc1ccc(C(C)N(C)Cc2nc3c(cnn3C)c(=O)[nH]2)s1 (stereo not drawn),59.53
4,CCOCCNc1nc(C2CCCC2)nc2c1cnn2C,10.38
5,Cc1csc(NC(=O)CN(C)CCOc2cccc(F)c2)n1,95.41
6,Cc1cc(CN2CCC(CNC(=O)Cc3ccc(F)cc3)C2)[nH]n1 (stereo not drawn),-9.663
7,CCn1c(NCc2ccccn2)nc2c(C)nn(C)c2c1=O,-10.12
8,CCC(CNC(=O)c1ccccc1Br)N1CCc2ccccc2C1 (stereo not drawn),-2.045
9,CCc1ccc(CN(C)Cc2nc(-c3cnccn3)no2)nc1,20.61
10,Cc1cc(C[C@@H]2COC[C@H]2NCc2ccc(Cl)c(Cl)c2)on1.O=C(O)CC(O)(CC(=O)O)C(=O)O,-20.39
11,Cl.O=C(c1cccnc1N1CCN(CCO)CC1)N1CCCC1,2.64
12,O=C(O)C(=O)O.c1cc(CN2CCC(c3ccc4c(c3)OCO4)CC2)ccn1,-9.586
13,O=C(O)C(F)(F)F.O=C1[C@H]2CN(Cc3nccs3)C[C@H]2CN1c1ccsc1,28.97
14,CCN(Cc1noc(C)n1)C(=O)CCn1c(C)cc2ccccc21,72.72
15,Cc1ccc(CNCc2cccc3cccnc23)c(OC2CCOC2)c1 (stereo not drawn),87.35
16,O=C(O)C(F)(F)F.O=C(O)C(F)(F)F.O=C1[C@H]2CN(Cc3ccccn3)C[C@H]2CN1c1ccsc1,-8.069
17,Cc1noc(CNc2c(N3CCCC3)cccc2N2CCCC2)n1,25.1
18,COC(=O)C(NC(=O)c1ccc(NC2CC2)nc1)c1ccccc1 (stereo not drawn),51.61
19,Cc1ccc(C)c(NC(=O)C(C)N2CCCN(c3nccs3)CC2)c1 (stereo not drawn),26
20,CC(C)NC(=O)N1Cc2nccn2CC(COc2cccnc2)C1.O=C(O)C(F)(F)F (stereo not drawn),-13.64
21,Cc1ccc(S(=O)(=O)c2ncccc2CN2CCOCC2)cc1,-21.96
22,O=C(C1CCCc2[nH]ncc21)N1CCCC2(C1)OCCO2 (stereo not drawn),10.11
23,Cc1ccc(Nc2nccc(C3CCN(C(=O)CN)C3)n2)nc1.Cl (stereo not drawn),-1.968
24,O=C(O)C(F)(F)F.O=C1CC[C@H]2[C@H](CCN2C(=O)C2CCCO2)N1Cc1cccnc1 (stereo partly drawn),1.298

row,SMILES,Percent Effect [%]
1,Cc1nccn1-c1cccc(C2CCCN2)n1.Cl (stereo not drawn),-11.58
2,Cc1nc(CN2C(=O)CCC23CCN(Cc2cccn2C)CC3)cs1.O=C(O)C(F)(F)F.O=C(O)C(F)(F)F,-21.2
3,Cc1csc(C2(NCc3csc(C4CC4)n3)CCCC2)n1,41.22
4,CSc1[nH]nc(NC(=O)c2cccs2)c1C#N,104.2
5,CCC(CNC(=O)c1ccc(=O)[nH]n1)N1CCc2ccccc2C1 (stereo not drawn),-4.669
6,CCc1cc(=O)n(CCNC(=O)Nc2ccc(OC(F)(F)F)cc2)cn1,32.6
7,COc1ccccc1CN1CC(O)CN(C(=O)OCC(C)C)CC1=O (stereo not drawn),1.526
8,CN(C)[C@@H]1CCN(C(=O)c2ccsc2)[C@H]1Cc1cnn(C)c1,4.524
9,CC/N=c1\nc(NCC)nc2n1C(O)(Nc1cccc(Cl)c1Cl)CS2 (stereo not drawn),0.756
10,CCO[C@@H]1CC[C@H]2[C@H]1OCCN2CC1CCC1.O=C(O)C(F)(F)F,-27.51
11,COc1ccccc1[C@@H]1CN(Cc2ccncc2)C[C@H]1C(=O)O,45.83
12,CC(C)CN1C[C@@H]2CN(C(=O)c3cccn3C)C[C@@H]2C1=O,1.08
13,O=C(O)C(F)(F)F.O=C([C@@H]1CCO[C@@H]2CCN(Cc3ccc(F)cc3)C[C@H]21)N1CCCCO1,-25.18
14,c1ccc(-c2nnc(CNCC3CCCN3c3cccnn3)o2)cc1 (stereo not drawn),-22.96
15,Cl.c1cncc(CNc2cncc(C3CCCN3)n2)c1 (stereo not drawn),-18.35
16,Cc1oncc1C(=O)N1C[C@H](OCc2ccccn2)[C@H]2OCCC[C@H]21.O=C(O)C(F)(F)F,-20.31
17,CN(C)c1ncnc2c1CCN(CC1CCCC1)CC2.O=C(O)C(F)(F)F,2.211
18,Cc1cc(CN(C)CCC(O)c2ccccc2)nn1C (stereo not drawn),0.01185
19,CO[C@H]1CCN(C(=O)Cc2ccsc2)[C@@H]2CN(CC3CC3)C[C@H]12.O=C(O)C(F)(F)F,-6.3
20,COc1ccc(CC(=O)N2CCN(c3nccn3C)CC2)cc1.Cl,6.481
21,Cc1cnn(C2CN(Cc3nc4cc(Cl)ccc4n3C)C2)c1,84.58
22,Cl.O=c1c2sccc2nc2n1CCN(Cc1cc(F)ccc1F)CC2,0.6259
23,Cc1noc(NCc2ccc(F)cc2)n1,-14.89
24,Fc1ccc(CN2CCO[C@H]3[C@H](OCc4ccncc4)CC[C@@H]32)cc1.O=C(O)C(F)(F)F.O=C(O)C(F)(F)F,22.03

row,SMILES,Percent Effect [%]
1,O=C(O)C(F)(F)F.c1cncc(-c2ccc3c(c2)C2(CC3)CCN(c3nncs3)CC2)c1,12.31
2,CCNC(=O)Cc1ccc(NC(=O)NC(CC)c2ccncc2)cc1 (stereo not drawn),-2.186
3,Cc1cnc(CNC(=O)[C@@]23CCO[C@@H]2CCN(C2CCCC2)C3)cn1.O=C(O)C(F)(F)F,35.39
4,COc1nc2cc(C)ccc2cc1CN(C)Cc1cc(C)[nH]n1.O=C(O)CC(O)(CC(=O)O)C(=O)O,-1.641
5,CN(C)C(=O)N1CCC[C@]2(C(=O)N(C)C)CN(c3ccccn3)C[C@@H]2C1.O=C(O)C(F)(F)F,-29.23
6,O=C(O)C(F)(F)F.O=C(O)C(F)(F)F.O=C1CC(c2ccncc2)C2(CCN(CC3CC3)CC2)N1 (stereo not drawn),-16.85
7,COCC(=O)Nc1nn(Cc2ccc(F)cc2)cc1Cl,-26.17
8,Cc1ccsc1C(=O)N1C[C@@H]2CN(Cc3ccoc3)CCO[C@@H]2C1.O=C(O)C(F)(F)F,-4.487
9,Cc1cccn2cc(CN3CCCC(c4noc(C5CC5)n4)C3)nc12 (stereo not drawn),100.9
10,CC(C)N1CCC(CNCc2c[nH]nc2C(C)(C)C)C1 (stereo not drawn),82.49
11,COc1ccc(-c2cc3nn(CC(=O)NC(C)C)c(=O)n3c(C)n2)cc1,21.42
12,Cc1nnc(N2CCCC3(CN(Cc4cnn(C)c4)CCO3)C2)o1.O=C(O)C(F)(F)F.O=C(O)C(F)(F)F (stereo not drawn),-20.31
13,Cc1ccc(C2(CN3CCN(Cc4cnc(C)n4C)CC3)CC2)cc1.Cl,-8.472
14,CCC1=N[C@@]2(CC[C@@H]3CN(Cc4ccccc4C)C[C@@H]32)C(=O)N1C.O=C(O)C(F)(F)F,-3.912
15,Cc1cc(CN2CC[C@H]3C[C@H](C(=O)N4CCC(C)CC4)O[C@H]3C2)no1.O=C(O)C(F)(F)F,-0.569
16,N#Cc1ccc(N2CCCC3(CCC(=O)N3CC3CC3)CC2)nc1.O=C(O)C(F)(F)F (stereo not drawn),42.6
17,CN(C)[C@@H]1CCN(C(=O)c2ccccn2)[C@H]1Cc1ccncc1,0.1149
18,O=C(NCCc1cccs1)[C@H]1CO[C@H]2CCN(C3CCC3)C[C@H]2C1.O=C(O)C(F)(F)F,6.34
19,Cl.Cn1nc(C2CCN(C(=O)CCN3CCOCC3)CC2)c2cccnc21,0.9946
20,CC(=O)N1CCN(c2ccc3ccc(C(=O)NC4CCCC4)cn23)CC1,69.47
21,Cc1nc2[nH]cnc(NCCN3CCOCC3)c-2n1,-1.565
